# Measured values as given in PubChem BioAssay AID720650 (Broad Institute, 2013).
# The source made the active and inactive calls. How the calls were made is not given here.
# Assay: C difficile toxins, biochemical counterscreen, UDPG substrate absence, confirmatory dose response (AID 720650)
# Settings: series mostly up to 19.5 µM
row,SMILES,AC50
1,CCOC(=O)/C=c1/s/c(=C/c2ccc3cc(OC)ccc3c2)c(=O)n1CC(=O)NCC1CCCO1 (stereo not drawn),inactive
2,O=C1Cc2cc(S(=O)(=O)NCc3ccccc3Cl)cc3c2N1CCC3,inactive
3,C[C@@H]1CN([C@@H](C)CO)S(=O)(=O)c2ccc(C#Cc3ccncc3)cc2O[C@H]1CN(C)C(=O)C1CC1,inactive
4,CCC(=O)N1CC[C@@H]2[C@@H](CO)N(C)c3ccc(-c4ccccc4)cc3[C@@H]21,6.31 µM (active)
5,CCn1cc(C(=O)O)c(=O)c2cc(F)c(N3CCN(C(=S)NC(=O)c4ccccc4Br)CC3)cc21,inactive
6,COc1cc(O)ccc1C(=O)CCc1ccc(O)cc1,10.7 µM (active)
7,Cc1ccccc1S(=O)(=O)N1CCCc2nc(C)c(C)cc21,> 39 µM (inactive)
8,Cc1cc(C)nc(/N=C(\N)Nc2ccccc2-c2ccccc2)n1,> 39 µM (inactive)
9,Cc1ccc(NCCN(C)C)c2c(=O)c3cc(O)ccc3sc12,5.2 µM (active)
10,C=CCNS(=O)(=O)c1nc(C)c(Cl)c(C)c1C#N,inactive
11,CC(C)CNC(=O)c1c(F)c(F)c(F)c(F)c1F,inactive
12,Cc1cnc([N+](=O)[O-])n1CCOC(=O)NC(=O)c1ccc(F)cc1,inactive
13,Cc1n[nH]c(=O)nc1Nc1ccc(O)cc1,11.8 µM (active)
14,CN(C)CCNC(=O)c1cc2c(s1)-c1ccc(Cl)cc1SC2,> 39 µM (inactive)
15,O=S(=O)(Cc1cccc(F)c1)c1c[nH]c2ccccc12,> 39 µM (inactive)
16,Cc1ccc(Oc2c(CO)c(-c3ccccc3)nn2C)cc1,inactive
17,O=C1NN=C2CCCCCCC12 (stereo not drawn),inactive
18,NC(=O)C1(Nc2ccc(-c3ccc(Br)cc3)cc2)CCCC1,inactive
19,CC1C(c2ccc3c(c2)OCO3)c2cc3c(cc2OC1N1CCOCC1)OCO3 (stereo not drawn),inactive

row,SMILES,AC50
1,COc1ccc(C2=NS(=O)(=O)N(C)C(C(=O)NCc3ccc4c(c3)OCO4)=C2)cc1OC,inactive
2,Cc1ccc(-c2cc(C(=O)OC3CCOC3=O)c3ccccc3n2)c(C)c1 (stereo not drawn),inactive
3,Oc1ccc(/C=N/N2CCN(Cc3ccccc3)CC2)cc1,> 39 µM (inactive)
4,Oc1ccccc1-c1cnc2cccnn12,> 39 µM (inactive)
5,COc1ccc(Br)cc1C(=O)Nc1ccc(O)cc1,9.64 µM (active)
6,Cc1cc(C)c(S(=O)(=O)c2ccc(Cl)cc2C)c(Cl)n1,> 39 µM (inactive)
7,O=C(O)c1c(C(=O)O)c(-c2ccc(Br)cc2)n2c1CSC2,inactive
8,CCN(C(=O)CN1C(=O)NC2(CCC(C)CC2)C1=O)C1CCCCC1 (stereo not drawn),inactive
9,CC(Sc1nc(N)cc(=O)[nH]1)C(=O)NCC(=O)Nc1ccc(F)c(F)c1F (stereo not drawn),inactive
10,COc1ccc(C(=O)OCC(=O)Nc2ccc3[nH]c(=O)[nH]c3c2)c(OC)c1OC,inactive
11,Cc1ccc2nc(-c3ccc4c(c3)OCCO4)cn2c1,12.4 µM (active)
12,Cc1ccc2c(c1)/C(=C/c1ccccc1C)C(=O)N2,inactive
13,CC(=O)c1cccc(OCC(=O)c2cc(C)n(-c3cc(C)on3)c2C)c1,12 µM (active)
14,Cc1ccc(NNC(=O)c2ccno2)cc1C,0.302 µM (active)
15,COC(=O)C1=C(c2ccc(OCc3ccccc3)cc2)C[C@@H]2CC[C@H]1N2C(=O)NCCCc1ccccc1,inactive
16,Oc1ccc(/C=N/Nc2ncnc3nc[nH]c23)cc1,inactive
17,Cn1c(=O)c2c(nc(N3CCOCC3)n2CCSc2ncccn2)n(C)c1=O,inactive
18,COc1ccc(NC(=O)Cn2cnc3sc(C)c(S(=O)(=O)N4CCOCC4)c3c2=O)c(OC)c1,inactive
19,Cc1c(-n2c(O)c(C3=c4ccccc4=NC3=O)sc2=S)c(=O)n(-c2ccccc2)n1C,inactive
